Screening results as filed in PubChem.
Sampled rows, rich in hits. Any-hit rate of the full collection: about 12%.
USP30 inh = inhibitors of human USP30 deubiquitinase; Ubiquitin carboxyl-terminal hydrolase 30 (Homo sapiens), Q70CQ3; inhibition, % at 25 µM; 47,000 tested, 5.3% active; purified USP30, Ub-rhodamine cleavage fluorescence; AID 1645860, 2021
USP8 block = inhibitors of human USP8 deubiquitinase. 47,000 tested, 4.2% active. purified USP8, Ub-rhodamine cleavage fluorescence, 30 min. AID 1645853, 2021. inhibition, % at 20 µM
USP17 inh = inhibitors of human USP17 deubiquitinase | Ubiquitin carboxyl-terminal hydrolase 17-like protein 5 (Homo sapiens), A8MUK1 | purified USP17, Ub-rhodamine cleavage fluorescence, 3 h | inhibition, % at 50 µM | 47,000 tested, 6.5% active | AID 1645855, 2021
Target sequence (A8MUK1 whole entry, looked up): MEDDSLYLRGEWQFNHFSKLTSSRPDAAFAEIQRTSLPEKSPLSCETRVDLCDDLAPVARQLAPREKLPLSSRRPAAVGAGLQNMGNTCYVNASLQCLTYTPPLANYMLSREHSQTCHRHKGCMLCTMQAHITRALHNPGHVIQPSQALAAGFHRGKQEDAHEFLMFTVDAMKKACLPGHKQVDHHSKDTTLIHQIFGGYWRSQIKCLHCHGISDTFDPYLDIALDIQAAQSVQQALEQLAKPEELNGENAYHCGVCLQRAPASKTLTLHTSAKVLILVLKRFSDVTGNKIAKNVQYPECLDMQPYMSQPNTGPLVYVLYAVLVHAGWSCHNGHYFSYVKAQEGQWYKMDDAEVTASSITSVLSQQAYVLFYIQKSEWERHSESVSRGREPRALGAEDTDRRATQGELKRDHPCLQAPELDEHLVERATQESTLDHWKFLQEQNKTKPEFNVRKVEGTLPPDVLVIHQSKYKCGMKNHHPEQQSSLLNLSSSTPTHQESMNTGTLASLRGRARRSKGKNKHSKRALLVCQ
Each line names hits and unclear results; the compound was inactive in the other large screens. No stated cut-off is given here; in the data, active means inhibition above about 30%; inactive means the rest.

O=C1CC(c2ccc(O)cc2)c2c(nc(-c3ccccc3)[nH]c2=O)N1 (stereo unspecified)	USP17 inh 35 (no result: USP30 inh)
Cc1cc(C)c(C(=O)N2CCCC(C(=O)NCc3ccccc3Cl)C2)[nH]1 (stereo unspecified)	none (no result: USP17 inh)
COc1ccccc1NC(=O)N1CC[C@H]2NC(=O)[C@H](Cc3ccccc3)N(C)C(=O)[C@H]21	none
CC(=O)c1ccc(N2C(=O)N(CC(=O)c3ccc(Cl)cc3)c3ccccc3S2(=O)=O)cc1	none
CC(C)N1CCN(c2nnc(-c3nc(C4CC4)no3)c3ccccc23)CC1	none
O=C(c1ccc(COc2cccc3ccccc23)o1)N1CCC(Cc2ccccc2)CC1	USP17 inh 68
Cc1cc(S(=O)(=O)NCCn2cnc3ccccc32)ccc1F	none
Cc1sc2ncc(C(=O)N3CCN(c4ccccc4)CC3)c(=O)n2c1C	none
Cc1cc(C)c(C#N)c(N2CCN(S(=O)(=O)Cc3ccccc3)CC2)n1	USP17 inh 45
CC1=CN2C(=N)/C(=C/c3cn(Cc4ccc(Cl)cc4)c4ccccc34)C(=O)N=C2S1	none
O=C1CCN(c2ncnc3c2oc2ccccc23)CC1	none
Cc1csc(C2(NC(=O)COc3ccccc3C#N)CCCC2)n1	none (no result: USP17 inh)
CN1CCN(Cc2cccnc2)C(=O)C12CCN(c1ncccn1)CC2	none
CC1(C(=O)NC2CCCC2)Cn2c(nc3ccccc32)C(=O)N1Cc1ccco1 (stereo unspecified)	none
Cc1cc(NC(=O)C2CCCN(S(=O)(=O)N3CCOCC3)C2)no1 (stereo unspecified)	none
O=C(Cc1cc(-c2ccccc2)on1)NCc1c(F)cccc1F	USP17 inh 53
CCOc1ccc(NC(=O)COc2cccc3c2CCN(CC)C3=O)cc1	none
CCC(C)[C@H](NC(=O)N1CCn2c1nc1ccccc12)C(=O)NCCC1=CCCCC1 (stereo partly specified)	USP17 inh 36
CCN1CCN(c2ncc3c(=O)n(CCc4ccc(OC)c(OC)c4)ccc3n2)CC1	none
COc1ccc(-n2nnnc2-c2c[nH]c3c(F)cc(F)cc23)cc1	USP8 block 30.6
O=S1(=O)CCN(Cc2cccnc2)c2c(F)nc(N3CCOCC3)c(F)c21	USP8 block 91, USP17 inh 54
N#Cc1ccc(CC2(Cc3ccc(C#N)cc3)C(=O)N(Cc3ccccn3)C(=O)c3ccccc32)cc1	USP30 inh 44
COc1ccc(S(=O)(=O)N2CCc3nc4ccccc4n3CC2)cc1	USP30 inh 54, USP17 inh 57
Cc1cc(C(F)(F)F)n2nc(C3CCN(C(=O)c4cnn(C)c4C)C3)cc2n1 (stereo unspecified)	USP8 block 92, USP17 inh 50
Cc1cc(NS(=O)(=O)c2ccc(NC(=O)COc3cccc4c3OC(C)(C)C4)cc2)nc(C)n1	none
O=c1c2cnc(N3CCN(c4ccccc4)CC3)nc2ccn1Cc1cccnc1	none
Cc1ncc(CO)c2cc(C(=O)Nc3ccc(Cl)cc3)c(=Nc3ccccc3)oc12	none
COc1ccc(C2CC(=O)N(Cc3ccc(F)cc3)C(=O)C2)cc1OC	USP17 inh 47.2
COc1ccccc1N1CCN(C(CNC(=O)c2cccs2)c2cccnc2)CC1 (stereo unspecified)	none
COCCCn1cnc2c(-c3ccccc3)cn(CC(=O)NCc3ccccc3)c2c1=O	none
COc1ccc(NC(=O)CSc2oc(-c3ccc(C)cc3)nc2S(=O)(=O)c2ccc(Br)cc2)c(OC)c1	USP17 inh 59
Cc1nn(C)cc1S(=O)(=O)N1CCc2cc(Cl)ccc21	none
CC(=O)c1ccc(N2CCN(C(=O)Nc3ccc(-c4noc(C)n4)cc3)CC2)cc1	none
CCC(=O)Nc1nc2cc(NS(=O)(=O)c3cccc(C)c3)ccc2s1	none
COc1ccc(CN[C@H]2[C@H](O)[C@H](O)C[C@@H]2c2cncnc2)cn1	USP8 block 35
CCN(CC)c1nc(F)c2c(c1F)S(=O)(=O)CCN2Cc1ccccc1	USP8 block 95, USP17 inh 64
CC1CCC(NC(=O)c2cnn3c4c(cnc23)CC(C)CC4)CC1 (stereo unspecified)	none
COc1ccc(-c2nc(SCC(=O)Nc3ccc(C(C)=O)cc3)n[nH]2)cc1	USP17 inh 53.6
CCOC(=O)N1CCN(C(=O)c2ccc3c(=O)n(CCOC)c(=O)[nH]c3c2)CC1	none
Cc1cc(N2CCN(c3ncccn3)CC2)nc2ccc(NC(=O)C(c3ccccc3)C3CCCC3)cc12 (stereo unspecified)	none
COc1ccc(Nc2ncnc3c2nnn3C)cc1OC	none (no result: USP17 inh)
Cc1ccc(-n2nc(C(=O)NC3CCCCC3)c3ncn(C)c(=O)c32)cc1	none
COc1ccc(C(=O)OC(C)C(=O)NCC2CCCCC2)cc1S(=O)(=O)N1CCOCC1 (stereo unspecified)	none
COc1ccc(OC)c(NC(=O)c2nc(C3CCC3)oc2C)c1	USP30 inh 31
COc1ccc(Nc2nc3c(S(=O)(=O)c4ccccc4)nnn3c3ccccc23)cc1Cl	none
Cc1ccc2nc(SCc3cn4c(C)cccc4n3)[nH]c2c1	none
CNC(=O)[C@@H]1C[C@@H]2CN(CC3CC3)CCN2[C@@]12C(=O)Nc1ccccc12	none
Cc1cc(C)c(COc2ccc3c(c2C)OC(C)(C)CC3=O)c(C)c1	USP30 inh 30
CCn1cc(Cn2cc(N)cn2)cn1	USP8 block 73
O=C1CN(C(=O)c2ccc(N3CCC(Cc4ccccc4)CC3)nn2)CCN1	none
COc1ccc(NC(=O)c2c(O)cn(-c3ccccc3)c2O)cc1	none
COc1cccc(CNC(=O)CCC2=NS(=O)(=O)c3ccc(C)cc3N2)c1	none
Cc1cccc(N(Cc2nc3nc(C)cc(=O)n3[nH]2)S(=O)(=O)c2ccccc2)c1	none
Cc1ccc(NC(=O)c2cc(Cl)cc(Cl)c2)cc1S(=O)(=O)N1CCCCCC1	none
CC(C)C(=O)N1CCc2[nH]c3ccc(Cl)cc3c2C1	none
CC(C)(C)c1cc2nc3c(c(=O)n2[nH]1)CN(Cc1ccc(Br)s1)CC3	USP8 block 40
O=C(CCN1c2ccccc2Sc2ccccc21)NCc1ccccc1F	none
c1ccc2c(-c3nc(C4CC4)no3)nnc(NCc3ccncc3)c2c1	USP17 inh 53
Cc1ccc(C2CC(c3ccccc3)N(C(=O)C3CC3)c3ncnn32)cc1 (stereo unspecified)	none
Cc1cccn2c(=O)cc(CNc3ccc(C#N)cc3)nc12	none
CCc1ccc2nc(NC(=O)c3ccc(=O)[nH]c3)sc2c1	USP17 inh 33.3
N#Cc1c(N)nc2c(c1-c1ccco1)CN(Cc1ccccc1)CC2	none
Cn1ccnc1C(=O)N1C[C@@H]2OCC(=O)N(c3ccccc3)[C@H]2C1	none
O=C(COc1coc(CN2CCc3ccccc3C2)cc1=O)Nc1ccc(F)cc1	none
Cn1cnc(C(=O)N2CCCC23CCCN(C(=O)Nc2ccccc2)C3)c1 (stereo unspecified)	none
CC1(C)CC(=O)c2c(C#N)sc(C#N)c2C1	USP8 block 60
COc1ccc(NC(=O)c2nc(C3CCC3)oc2C)cc1Cl	none
O=C(Nc1ccccc1F)NC1CCc2ncc(C(F)(F)F)n2C1 (stereo unspecified)	none (no result: USP17 inh)
COc1ccc(CCNC(=O)CCc2nc3cccnc3n2Cc2ccccc2)cc1OC	none
C=C1OC(=O)C(C(=O)[C@H](C)[C@H]2[C@H](/C=C(\CO)[C@H]3O[C@@H](/C=C/C[C@@H]4CC[C@@H]([C@@H](C)OC)O4)CC[C@@H]3C)CCC[C@@H]2C)C1=O (stereo partly specified)	none
CC(C)c1cc(C(=O)N2CCC(C3Nc4ccccc4S(=O)(=O)N3)CC2)n[nH]1 (stereo unspecified)	none
CC(C)N1CCn2c(nc3cc(NC(=O)c4cccnc4)ccc32)C1	USP8 block 32, USP17 inh 34
COc1ccccc1OCC(O)CNc1c(C)c(C)nc2cc(-c3nccn3C)nn12 (stereo unspecified)	none
O=S1(=O)CCN(Cc2c(F)cccc2F)c2c(F)nc(N3CCOCC3)c(F)c21	USP8 block 93, USP17 inh 67
O=C(Nc1nc2c(s1)CN(Cc1ccccc1)CC2)c1cc(=O)c2ccccc2o1	none
